Counter-ions that a name gives are not always drawn.

In the assay the test system is Saccharomyces cerevisiae BY4741 SeMeCo community. As to the kind of experiment: z-score of subpopulation abundance vs DMSO median, subpopulation auxotrophic for HU; higher = larger share of this subpopulation than in DMSO controls. The note with it: 10 µM; 24 h; SM minimal medium; subpopulation (auxotrophy): HU. The protocol:
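Fluorescent four-plasmid SeMeCo (self-establishing metabolically cooperating S. cerevisiae BY4741 community; plasmids pH-mRuby2, pL-mWasabi, pU-eCFP, pM-TagRFP657) was grown 24 h in minimal SM medium with each Selleck FDA-approved drug at 10 µM in 384-well plates. Cells were fixed and imaged by high-content confocal microscopy. For each auxotrophic subpopulation (and the prototroph), a z-score gives the deviation from the DMSO vehicle-control population median.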
Take `CC(=O)OCC1=C(C(=O)O)N2C(=O)C(N)C2SC1` (centres undefined) [7-Aminocephalosporanic acid]: the “z-score of subpopulation abundance” value turned out to be 0.37.

`CC(C)N(CCC(C(N)=O)(c1ccccc1)c1ccccn1)C(C)C` (centres undefined) [Disopyramide]: the “z-score of subpopulation abundance” value is -0.45.

In the case of `CN(C)C(=O)Oc1cccc([N+](C)(C)C)c1` [Neostigmine Bromide], the “z-score of subpopulation abundance” value was -0.26.

`CN(C)C(=O)Oc1ccc[n+](C)c1` [Pyridostigmine Bromide]: the “z-score of subpopulation abundance” value was found to be 0.63.

For the compound `CN1[C@@H]2CC[C@H]1C[C@@H](OC(=O)C(CO)c1ccccc1)C2` (some centres undefined) [Atropine sulfate monohydrate], the “z-score of subpopulation abundance” value amounted to 0.23.

For the compound `COc1ccc2c(c1)[C@]13CCCC[C@@H]1[C@H](C2)N(C)CC3` [Dextromethorphan hydrobromide hydrate], the “z-score of subpopulation abundance” value was -0.61.

For the compound `CC[C@@]1(O)C(=O)OCc2c1cc1n(c2=O)Cc2cc3ccccc3nc2-1` [Camptothecin], the “z-score of subpopulation abundance” value was -0.74.

`CC[C@H]1CN2CC[C@]3(C(=O)Nc4ccccc43)[C@@H]2C[C@@H]1/C(=C\OC)C(=O)OC` [Rhynchophylline]: the “z-score of subpopulation abundance” value turned out to be 0.35.

In the case of `CCN1CC2(OC(=O)c3ccccc3NC(C)=O)CCC(OC)C34C1C(CC23)C1(O)CC(OC)C2CC4C1(O)C2OC` (centres undefined) [Lappaconitine], the “z-score of subpopulation abundance” value worked out at 0.26.

As for `COc1ccc(C(CN(C)C)C2(O)CCCCC2)cc1` (centres undefined) [Venlafaxine HCl], the “z-score of subpopulation abundance” value was -0.07.

On to `Nc1ccncc1` [4-Aminopyridine], for which the “z-score of subpopulation abundance” value came out at 0.52.

Regarding `O=[N+]([O-])C(Br)(CO)CO` [Bronopol], the “z-score of subpopulation abundance” value was found to be 0.4.

Regarding `CN1[C@@H]2C[C@@H](OC(=O)[C@H](CO)c3ccccc3)C[C@H]1[C@@H]1O[C@@H]12` [Scopolamine HBr], the “z-score of subpopulation abundance” value is -1.37.

As for `C[C@@H]1CC[C@H]2[C@@H](C)C(=O)O[C@@H]3O[C@@]4(C)CC[C@@H]1[C@]32OO4` [Artemisinin], the “z-score of subpopulation abundance” value came out at 0.58.

As to `O=C(O[C@H]1C[N+]2(CCCOc3ccccc3)CCC1CC2)C(O)(c1cccs1)c1cccs1` [Aclidinium Bromide], the “z-score of subpopulation abundance” value came out at 0.63.

With `COc1ccc(C(CN(C)C)C2(O)CCCCC2)cc1` (centres undefined) [Venlafaxine], the “z-score of subpopulation abundance” value is 0.4.

In the case of `CCN(C)C(=O)Oc1cccc([C@H](C)N(C)C)c1` [Rivastigmine], the “z-score of subpopulation abundance” value amounted to 0.2.

Consider `NCCc1c[nH]c2ccc(O)cc12` [Serotonin HCl], for which the “z-score of subpopulation abundance” value was -0.18.

On to `CCOC(=O)Nc1ccc(NCc2ccc(F)cc2)cc1N` [Retigabine 2HCl], for which the “z-score of subpopulation abundance” value was -0.49.

On to `N#Cc1nn(-c2c(Cl)cc(C(F)(F)F)cc2Cl)c(N)c1[S+]([O-])C(F)(F)F` (centres undefined) [Fipronil], for which the “z-score of subpopulation abundance” value is -0.37.

Take `CC[C@@H](C(N)=O)N1CCCC1=O` [Levetiracetam]: the “z-score of subpopulation abundance” value is -0.75.

For the compound `Cn1cc(C2=C(c3cn(C4CCN(Cc5ccccn5)CC4)c4ccccc34)C(=O)NC2=O)c2ccccc21`, the “z-score of subpopulation abundance” value is -0.2.

As for `COc1ccc2[nH]cc(CCN)c2c1` [5-Methoxytryptamine], the “z-score of subpopulation abundance” value stood at 0.53.

Turning to `O=C(O[C@H]1C[C@H]2CC[C@@H](C1)[N+]21CCCC1)C(O)(c1ccccc1)c1ccccc1` [Trospium chloride], the “z-score of subpopulation abundance” value came out at 0.09.

Regarding `C=C[C@H]1CN2CC[C@H]1C[C@H]2[C@H](O)c1ccnc2ccccc12` [Cinchonidine], the “z-score of subpopulation abundance” value was -0.45.

As for `CN[C@@H]1[C@@H](O)[C@@H](O[C@@H]2[C@@H](O)[C@H](O[C@H]3O[C@H](CN)CC[C@H]3N)[C@@H](N)C[C@H]2N)OC[C@]1(C)O.CN[C@@H]1[C@@H](O)[C@@H](O[C@@H]2[C@@H](O)[C@H](O[C@H]3O[C@H]([C@@H](C)N)CC[C@H]3N)[C@@H](N)C[C@H]2N)OC[C@]1(C)O.CN[C@@H]1[C@@H](O)[C@@H](O[C@@H]2[C@@H](O)[C@H](O[C@H]3O[C@H]([C@@H](C)NC)CC[C@H]3N)[C@@H](N)C[C@H]2N)OC[C@]1(C)O` [Gentamicin Sulfate], the “z-score of subpopulation abundance” value was -0.53.

For the compound `CN(C)[C@@H]1C(=O)C(C(N)=O)=C(O)[C@@]2(O)C(=O)C3=C(O)c4c(O)cccc4[C@@](C)(O)[C@H]3C[C@@H]12` [Tetracycline HCl], the “z-score of subpopulation abundance” value is -0.3.

Consider `Nc1nc(N)nc(NC2CC2)n1` [Cyromazine], for which the “z-score of subpopulation abundance” value stood at 0.05.

As to `O=c1[nH]c2ccccc2n1CCCN1CCC(n2c(=O)[nH]c3cc(Cl)ccc32)CC1` [Domperidone], the “z-score of subpopulation abundance” value is 0.86.

As for `C[C@@H]1O[C@@H](O[C@H]2C[C@@H](O)[C@]3(CO)[C@H]4[C@H](O)C[C@]5(C)[C@@H](C6=CC(=O)OC6)CC[C@]5(O)[C@@H]4CC[C@]3(O)C2)[C@H](O)[C@H](O)[C@H]1O` [Ouabain], the “z-score of subpopulation abundance” value was -0.71.

Regarding `CCN(CC)CCOC(=O)C(O)(c1ccccc1)c1ccccc1` [Benactyzine hydrochloride], the “z-score of subpopulation abundance” value worked out at 1.62.

In the case of `CNC1CC(N)C(O)C(OC2OC(CO)C(O)C3OC4(OC(C(N)CO)C(O)C(O)C4O)OC23)C1O` (centres undefined) [Hygromycin B], the “z-score of subpopulation abundance” value is -0.07.

Regarding `CCCCCCCCCCCCCCCC[n+]1ccccc1` [Cetylpyridinium Chloride], the “z-score of subpopulation abundance” value turned out to be 16.1.

In the case of `Oc1cccc2cccnc12` [8-Hydroxyquinoline], the “z-score of subpopulation abundance” value was -1.16.

The values are drawn from the supplement of paper PMC8975748.
